Inconclusive results are not listed. Values without a mark were called inactive. Calls of active or inactive are those of the source. Calls follow the shape of the dose curve; as a rule, active = well fitted cell-killing curve with a large enough effect in the repeat runs; inconclusive = weak or mixed curves, or effect the other way; inactive = no such curve, though single readings can be large or run the other way.
Assay: qHTS assay to identify small molecule agonists of the RXR signaling pathway - cell viability counter screen (AID 1159529); also: nearly all actives have a fitted effect of over 50% in size
Settings: RXR-alpha-bla HEK293T viability, CellTiter-Glo, 16 h; series mostly up to 76.8 µM; activity change, negative = cytotoxicity: at the top concentration
Description: National Center for Advancing Translational Sciences [NCATS]
NIH Chemical Genomics Center [NCGC]
U.S. Environmental Protection Agency [EPA]
National Institutes of Environmental Health Sciences [NIEHS]
National Toxicology Program [NTP]
U.S. Food and Drug Administration [FDA]
The Retinoid X receptor (RXR), a nuclear hormone receptor expressed in liver, spleen, placenta, epidermis, central nervous system. These receptors are able to form homo and heterodimers with other nuclear receptors and due to this heterodimerizing ability, RXR functions as master regulators producing diverse physiological effects. Three subtypes of RXR exist; alpha, beta and gamma. Retinoid X receptor alpha (RXR-alpha) has potential roles in metabolic signaling pathways, skin alopecia, dermal cysts, cardiac development, insulin sensitization etc. Therefore screening environmental chemicals on RXR-alpha signaling can be used for the studies focused on such therapeutic applications. For quantification of RXR-alpha ligands signaling, GeneBLAzer RXR alpha-UAS-bla HEK 293T (Life Technologies, Carlsbad, CA) cells containing a beta-lactamase reporter-gene under control of Retinoid X receptor-alpha response element were used to screen Tox21 10K library. The cytotoxicity of the Tox21 compound library against the RXR-alpha HEK 293T cell line was tested in parallel by measuring cell viability using CellTiter-Glo assay (Promega Corporation, Madison, WI) in the same wells.
Tox21 Assay Protocol Summary:
RXR-alpha HEK 293T cells were dispensed at 2,000 cells/6 uL of assay medium containing 2% charcoal-stripped FBS using a Multidrop Combi (ThermoFisher Scientific, Waltham, MA) dispenser. The assay was performed in black wall/clear-bottom 1536-well plates (Greiner Bio-One North America Inc. Monroe, NC). Tetraoctyl ammonium bromide was used as a positive control in the cytotoxicity screen. After the assay plates were incubated at 37 C and 5% CO2 for 5 hr, 23 nL of compounds dissolved in DMSO, positive control or DMSO only were transferred to the assay plate by a Pintool station (Kalypsys, San Diego, CA). The assay plates were incubated at 37 C and 5% CO2 for 16 hr. One uL of LiveBLAzer B/G FRET substrate (Life Technologies) was added using a Flying Reagent Dispenser (FRD) (Aurora Discovery, San Diego, CA) and the plates were incubated at room temperature for 2 hr. Fluorescence intensity (405 nm excitation, 460/530 nm emission) was measured using an Envision plate reader (PerkinElmer, Shelton, CT). For cytotoxicity, 4 uL/well of CellTiter-Glo reagent was added into the assay plates using an FRD. After 30 min incubation at room temperature, the luminescence intensity was measured using a ViewLux plate reader (PerkinElmer).
% is scaled to controls: 0 for no effect and ±100 for the full control effect; potency is read from the fitted curve at half-maximal effect.

SMILES | activity change, negative = cytotoxicity | Potency
O=C1CCC(=O)N1 | 1.13% | –
Cc1ccc2nc(-c3ccc(N)cc3)sc2c1S(=O)(=O)O | -7.06% [at 35.3 µM] | –
CCOC(=O)OC(=O)OCC | 2.41% | –
CN1CCN(CCCN2c3ccccc3Sc3ccc(Cl)cc32)CC1 | – | 9.52 µM (active)
Brc1cc(Br)cc(Br)c1 | 0.116% | –
NCc1ccco1 | -2.85% | –
CCC(O)CO (stereo not given) | 0.64% | –
SC1CCCCC1 | 0.723% | –
CCCCCCCCOC(=O)c1cc(O)c(O)c(O)c1 | – | 43.6 µM (active)
C=C1C(CCl)(CCl)C2(Cl)C(Cl)C(Cl)C1(Cl)C2(Cl)Cl (stereo not given) | – | 24.3 µM (active)
COCCC(=O)OC | 11.8% | –
c1ccc2cc3c4ccccc4c4ccccc4c3cc2c1 | 2.69% | –
CC(C=O)c1ccccc1 (stereo not given) | -10.8% | –
CC(C)=NNC(N)=S | -0.23% | –
CCSCC | -26.8% | –
c1ccc2occc2c1 | 3.05% | –
Cc1ccc2n[nH]nc2c1 | -10% | –
O=C(N[C@H](CO)[C@H](O)c1ccc([N+](=O)[O-])cc1)C(Cl)Cl | 15.7% | –
CCc1cccc(CC)c1 | 0.27% | –
NCc1cccc(C2CCN(C(=O)c3ccc(C#Cc4ccccc4F)o3)CC2)c1 | – | 13.8 µM (active)

SMILES | activity change, negative = cytotoxicity | Potency
O=C1C=CC(=O)N1c1cccc(N2C(=O)C=CC2=O)c1 | – | 11 µM (active)
S=C1NC=NC2N=CNC12 (stereo not given) | – | 6.92 µM (active)
Nc1ccc2c(S(=O)(=O)O)cccc2c1S(=O)(=O)O | 4.92% [at 35.3 µM] | –
CC1(C)[C@H](C(=O)OCc2cccc(Oc3ccccc3)c2)[C@@H]1C=C(Cl)Cl | 0.476% | –
CN[C@H]1CC[C@@H](c2ccc(Cl)c(Cl)c2)c2ccc(S(N)(=O)=O)cc21 | – | 27.5 µM (active)
Cc1ccc(C=O)cc1 | -2.32% [at 35.3 µM] | –
c1ccc(-c2ccc(C(c3ccccc3)n3ccnc3)cc2)cc1 (stereo not given) | -29.5% [at 35.3 µM] | –
CCc1cccc(C)c1N(C(=O)C(=O)O)C(C)COC (stereo not given) | -2.09% | –
CC(C)C(=O)C(C)C | 6.84% | –
CCOC(=O)[C@H](O)[C@@H](O)C(=O)OCC | 0.0421% | –
O=C1OC(=O)c2cc(-c3ccc4c(c3)C(=O)OC4=O)ccc21 | -25.3% | –
CCNc1nc(NC(C)(C)C)nc(OC)n1 | 6.3% | –
CC(=O)[C@]1(O)Cc2c(O)c3c(c(O)c2[C@@H](O[C@H]2C[C@H](N)[C@H](O)[C@H](C)O2)C1)C(=O)c1ccccc1C3=O | 17% [at 35.3 µM] | –
C/C(=C\c1ccc(C(=O)O)cc1)c1ccc2c(c1)C(C)(C)CCC2(C)C | 7.81% [at 35.3 µM] | –
CCOc1ccc([N+](=O)[O-])cc1 | – | 49.7 µM (active)
C=C1CC[C@H]2O[C@]2(C)CC[C@@H]2[C@@H]1CC2(C)C | 4.1% | –
O=C1CCCCCCCCCCCCCC1 | -4.15% | –
CCCCCCCCCCCCCCCCCCNC(=O)OC1CCN(C(=O)OC[C@H](COC(=O)N(Cc2cccc[n+]2CC)C(=O)c2ccccc2OC)OC)CC1 | – | 23.9 µM (active)
Oc1ccc2c(c1)CCC2 | 8.06% | –
O[Si](c1ccccc1)(c1ccccc1)c1ccccc1 | -25% | –
